Measurements as given in paper PMC5540273 (PLoS ONE, 2017).

How the values were obtained:
Settings in all cases: concentration: 1 μM, replicates: in singlicate; n = 1
MAP3K4 = system: MAP3K4
MAP4K2 = system: MAP4K2
MAP4K3 = system: MAP4K3
MAP4K4 = system: MAP4K4
MAP4K5 = system: MAP4K5
MAPKAPK2 = system: MAPKAPK2
MAPKAPK5 = system: MAPKAPK5
MARK1 = system: MARK1
MARK2 = system: MARK2
MARK3 = system: MARK3
MARK4 = system: MARK4
MAST1 = system: MAST1
MEK1 = system: T1, MEK1
T1 construct: gene MAP2K1

MEK2 = system: T2, MEK2
T2 construct: gene MAP2K2

MEK3 = system: T3, MEK3
T3 construct: gene MAP2K3

MEK4 = system: T4, MEK4
T4 construct: gene MAP2K4

MEK5 = system: T5, MEK5
T5 construct: gene MAP2K5

MEK6 = system: T6, MEK6
T6 construct: gene MAP2K6

MELK = system: MELK
MERTK = system: MERTK
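Note: KINOMEscan kinase panel screen.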

SMILES | %Inh (MAP3K4) [%] | %Inh (MAP4K2) [%] | %Inh (MAP4K3) [%] | %Inh (MAP4K4) [%] | %Inh (MAP4K5) [%] | %Inh (MAPKAPK2) [%] | %Inh (MAPKAPK5) [%] | %Inh (MARK1) [%] | %Inh (MARK2) [%] | %Inh (MARK3) [%] | %Inh (MARK4) [%] | %Inh (MAST1) [%] | %Inh (MEK1) [%] | %Inh (MEK2) [%] | %Inh (MEK3) [%] | %Inh (MEK4) [%] | %Inh (MEK5) [%] | %Inh (MEK6) [%] | %Inh (MELK) [%] | %Inh (MERTK) [%]
Nc1ncnc2c1ncn2-c1ccc(Cl)cc1 [AH2635] | 0 | 0 | 0 | 12 | 0 | 10 | 0 | 0 | 0 | 3 | 13 | 0 | 0 | 0 | 0 | 12 | 48 | 0 | 0 | 10
COc1cc2ncn(-c3cc(OCc4ccncc4)c(C(N)=O)s3)c2cc1OC [GSK336313] | 0 | 0 | 0 | 0 | 3 | 5 | 0 | 0 | 0 | 0 | 0 | 0 | 3 | 4 | 0 | 8 | 88 | 44 | 0 | 0
COc1ccc(-c2cc3c(C)nc(N)nc3n([C@H]3CC[C@H](O)CC3)c2=O)cn1 | 0 | 0 | 3 | 0 | 0 | 0 | 0 | 0 | 0 | 0 | 0 | 0 | 0 | 0 | 0 | 0 | 0 | 0 | 3 | 0
CCC(=O)c1c(-c2ccccc2)c2cc(Cl)ccc2c(=O)n1Cc1cc(S(C)(=O)=O)n(CC(N)=O)n1 | 0 | 0 | 0 | 0 | 0 | 0 | 0 | 0 | 0 | 6 | 5 | 0 | 1 | 40 | 0 | 0 | 15 | 0 | 0 | 0
COc1cc2nccc(Nc3cccc(Oc4ccccc4)c3)c2cc1OC.Cl [GW284543] | 0 | 0 | 0 | 0 | 0 | 15 | 0 | 0 | 8 | 31 | 1 | 7 | 87 | 88 | 0 | 0 | 99.9 | 0 | 8 | 0
CCC(=O)c1c(-c2ccccc2)c2cc(Cl)ccc2c(=O)n1Cc1cc(S(C)(=O)=O)n(CC(F)F)n1 | 9 | 0 | 0 | 0 | 0 | 0 | 5 | 0 | 1 | 0 | 0 | 0 | 1 | 12 | 0 | 18 | 0 | 0 | 0 | 0
COC(=O)c1c(-c2ccccc2)c2cc(C)ccc2c(=O)n1Cc1ccccc1 | 2 | 0 | 0 | 0 | 0 | 24 | 0 | 0 | 17 | 0 | 0 | 0 | 0 | 0 | 0 | 0 | 0 | 10 | 0 | 0
COC(=O)c1c(-c2ccccc2)c2cc(Br)ccc2c(=O)n1Cc1ccc(S(C)(=O)=O)cc1 | 9 | 0 | 0 | 19 | 0 | 4 | 2 | 1 | 0 | 11 | 1 | 21 | 13 | 7 | 2 | 17 | 29 | 17 | 12 | 4
Nc1nc(-c2ccccc2F)c(-c2ccnc3ccccc23)s1 [GW560459] | 1 | 0 | 0 | 11 | 0 | 9 | 0 | 0 | 0 | 4 | 0 | 0 | 0 | 0 | 0 | 40 | 50 | 5 | 0 | 0
Fc1cccc(CSc2nnc(-c3ccc4c(c3)CCO4)o2)c1 | 0 | 8 | 0 | 0 | 0 | 25 | 16 | 0 | 20 | 5 | 0 | 0 | 3 | 5 | 6 | 5 | 14 | 0 | 0 | 2
Cc1cccc(-c2nc(Nc3ccc4c(cnn4C)c3)c3ccccc3n2)n1 [GW876731] | 10 | 0 | 0 | 0 | 0 | 0 | 0 | 12 | 0 | 34 | 8 | 100 | 0 | 0 | 0 | 0 | 0 | 5 | 0 | 0
